Inconclusive results are not listed. The source made the active and inactive calls. Calls follow the shape of the full dose curve.
molecular target: cAMP-dependent protein kinase catalytic subunit alpha (Homo sapiens) (UniProt P17612); test: Protein Kinase A (PKA-HiBiT) enzymatic inhibition screen - Functional assay; settings: luminescence; series mostly up to 57.5 µM; activity change, negative = inhibition: at the top concentration
How it was run: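 PKA-N-HiBiT enzyme (10 nM final) with 87.5 uM ATP preincubated 30 min at room temperature with compounds. Kemptide substrate then added for 3 h; residual ATP read by Kinase-Glo Plus luminescence, H-89 as positive control.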

Activity change, negative = inhibition, inactive:
Cc1[nH]c2ccccc2c1C1=C(NCCc2ccc(F)cc2)C(=O)N(C)C1=O 9.02%
O=C1C(c2c(O)[nH]c3ccccc23)=Nc2ccccc21 9.08%
Cc1cc(NC(=O)c2ccc(C)c(Nc3nccc(-c4cccnc4)n3)c2)cc(-n2cnc(C)c2)c1 8.62%
O=C(O)C1(Cc2cccc(Nc3nccs3)n2)CCC(Oc2cccc(Cl)c2F)CC1 (stereo not given) 8.13%
Cc1cn(-c2cccc(NC(=O)c3ccc(C)c(Nc4nccc(-c5cccnc5)n4)c3)c2)cn1 9.04%
COc1cc(NC(=O)c2cccc(-n3cc(NC(=O)Nc4cccc(C)c4)cn3)c2)cc(OC)c1OC 9.22%
CCN1CCN(Cc2ccc(NC(=O)Nc3ccc(Oc4cc(NC)ncn4)cc3)cc2C(F)(F)F)CC1 -25.1%
CCN1C(=O)CNc2ncc(-c3ccc(-c4ncn[nH]4)nc3C)nc21 6.55%
CC(C)n1nc(-c2cc3cc(O)ccc3[nH]2)c2c(N)ncnc21 1.41%
Nc1ncc(-c2cnn(CCO)c2)c2scc(-c3ccc(NC(=O)Nc4cccc(F)c4)cc3)c12 8.42%
COc1cc2ncnc(-n3nc(-c4ccccn4)nc3N)c2cc1OC 8.51% [at 28.8 µM]
Cc1cccc(C)c1-n1c(=O)c2cnc(Nc3ccc(N4CCN(C)CC4)cc3)nc2n2c3ccccc3nc12 8.73%
C#Cc1cccc(Nc2ncnc3cc4c(cc23)OCCOCCOCCO4)c1 8.9%
Cc1nc2ccc(-n3ncc(C(=O)c4cc5ccccc5[nH]4)c3N)cc2[nH]1 6.67%
COc1ccc(CNC(=O)Nc2ncc([N+](=O)[O-])s2)cc1 9.14%
O=C(NC1CCNCC1)c1[nH]ncc1NC(=O)c1c(Cl)cccc1Cl 9.1%
Cc1ccc(NC(=O)c2ccc(CN3CCN(C)CC3)cc2)cc1Nc1nc(-c2cccnc2)cs1 9%
C=CC(=O)N1CCC(Oc2cc3c(Nc4ccc(Cl)c(Cl)c4F)ncnc3cc2OC)CC1 8.38%
COc1cc2ncnc(Nc3ccc(F)c(Cl)c3)c2cc1OCCCN1CCOCC1 7.9%
COc1cc2c(Oc3ccc4[nH]c(C)cc4c3F)ncnc2cc1OCCCN1CCCC1 8.67%
Cc1ccc(C(=O)Nc2ccc(Oc3cc4cnn(C)c4cc3-c3cn[nH]c3)c(F)c2)c(=O)n1-c1ccc(F)cc1 9.16%
O=c1c(O)c(-c2ccc(O)c(O)c2)oc2cc(O)cc(O)c12 9.03%
CNc1ncc2cc(-c3cc(NC(=O)NCCC(C)(C)C)c(F)cc3C)c(C)nc2n1 9.18%
Nc1ncccc1-c1nc2ccc(-c3ccccc3)nc2n1-c1ccc(C2(N)CCC2)cc1 7.73%
COc1ccc(S(=O)(=O)N(C(C)=O)c2ccccc2/C=C/c2cc[n+]([O-])cc2)cc1 8.95%
CCn1c(=O)c(-c2ccc(Cl)cc2Cl)cc2cnc(Nc3ccc(N4CCNCC4)c(F)c3)nc21 3.24%
Cc1cc(-c2cc(O)ccc2Cl)cc2nnc(Nc3ccc(OCCN4CCCC4)cc3)nc12 8.95%
O=C(Nc1ccc(OC(F)(F)F)cc1)c1sccc1NCc1ccnc2ccccc12 8.4%
Cn1sc(=O)n(Cc2ccccc2)c1=O 8.82%
CCN1/C(=C\C(C)=O)Sc2ccc(OC)cc21 8.95%
Oc1ccc(-c2ccc(-c3cc(Nc4cccc(CNC5CC5)c4)n[nH]3)cc2)c(O)c1 -2.94%
Nc1ncnc2c1c(-c1cnc3[nH]ccc3c1)nn2C1CCCC1 5.45%
COc1cc2ncnc(Oc3cccc(NC(=O)Nc4cc(C(C)(C)C(F)(F)F)on4)c3)c2cc1OC 8.13%
Cc1ccccc1-n1c([C@H](C)Nc2nc(N)nc3nc[nH]c23)nc2cccc(C)c2c1=O 9.05%
c1ccc(-c2oc3ncnc(NC[C@@H]4CCCO4)c3c2-c2ccccc2)cc1 8.72%

— PubChem BioAssay AID1963321 (National Center for Advancing Translational Sciences (NCATS), 2024)
